Test results from the supplement of paper PMC13380429.
Unmarked numbers belong to inactive results.

system: Vero E6 infected with SARS-CoV-2; assay: inhibition of SARS-CoV-2 cytopathic effect; higher = more antiviral protection, active = above 15; details: 1 nM; 48 h

Compound | inhibition of SARS-CoV-2 cytopathic effect
COc1ccccc1N1CCN(CCCCNC(=O)c2ccc(-c3ccc(C(C)=O)cc3)cc2)CC1 | -1.49%
Cc1ccc(C(=O)N(CCCN)[C@@H](c2nc3cc(Cl)ccc3c(=O)n2Cc2ccccc2)C(C)C)cc1 [ispinesib] | 0.51%
CCCCCCNC(=O)n1cc(F)c(=O)[nH]c1=O [Carmofur] | -1.95%
CN1CCN(CCCN2c3ccccc3Sc3ccc(S(=O)(=O)N(C)C)cc32)CC1 [thioproperazine] | 0.81%
CC1(C)OC(=O)NC1=O [dimethadione] | -1.41%
CN(C(=O)c1c(O)c2ccccc2n(C)c1=O)c1ccccc1 [roquinimex] | -4.01%
COc1ccc(CC2NCCc3cc(OC)c(OC)cc32)cc1OC (stereo not given) [tetrahydropapaverine] | 1.62%
O=C(Nc1nc2cccc(-c3ccc(CN4CCS(=O)(=O)CC4)cc3)n2n1)C1CC1 [filgotinib] | -1.13%
C=CCSCC1Nc2cc(Cl)c(S(N)(=O)=O)cc2S(=O)(=O)N1 (stereo not given) [althiazide] | 0.54%
Cc1c(Cl)cccc1S(=O)(=O)Nc1nc(NCCc2ccccc2)nc2c1CN(Cc1ccccc1)CC2 | 5.62%
O=C(Nc1ccc(S(=O)(=O)C(F)(F)F)cc1)C1=CCN(c2ncccc2C(F)(F)F)CC1 | 0.25%
CCC(=O)NO | 3%
CCCCCCCCCCCCCCOC(=O)c1cccnc1 [myristyl-nicotinate] | 0.94%
CCOC(=O)[C@H]1O[C@@H]1C(=O)N[C@@H](CC(C)C)C(=O)NCCC(C)C [aloxistatin] | 0.43%
CCc1cc(-c2[nH]nc(C)c2-c2ccc3c(c2)OCCO3)c(O)cc1O | -2.8%
CC1(C)Oc2ccc(C#N)cc2[C@@H](N2CCCC2=O)[C@@H]1O [levcromakalim] | 0.65%
CC1(C)[C@@H](OC(=O)CCC(=O)O)CC[C@]2(C)[C@H]3C(=O)C=C4[C@@H]5C[C@@](C)(C(=O)O)CC[C@]5(C)CC[C@@]4(C)[C@]3(C)CC[C@@H]12 | 0.51%
CC(C)C[C@H](NC(=O)[C@@H](O)[C@H](N)Cc1ccccc1)C(=O)O [ubenimex] | -0.51%
Nc1ncnc2c1C(=O)N(c1ccc([C@H]3CC[C@H](CC(=O)O)CC3)cc1)CCO2 | 4.58%
OCc1c[nH]c2ccccc12 [indole-3-carbinol] | -1.46%

Compound | inhibition of SARS-CoV-2 cytopathic effect
CCCCCCCCCCCCCCCC(=O)O[C@@H]1[C@@H](O)[C@@H](O)[C@@H]([C@H](NC(=O)[C@@H]2C[C@@H](CCC)CN2C)[C@H](C)Cl)O[C@@H]1SC [clindamycin-palmitate] | -0.87%
Cc1ccccc1N1CCN(S(=O)(=O)C[C@]23CC[C@H](C[C@@H]2NC(=O)[C@@H](N)CCS(C)(=O)=O)C3(C)C)CC1 | 0.06%
Cc1nnc(NS(=O)(=O)c2ccc(N)cc2)s1 [sulfamethizole] | 3.32%
C[C@@H](NCCCc1cccc(C(F)(F)F)c1)c1cccc2ccccc12 [cinacalcet] | 1.8%
CN(C)CCCCSC(=N)N | -2.5%
COc1ccc([C@@H]2CC(=O)c3c(O)cc(O[C@@H]4O[C@H](CO)[C@@H](O)[C@H](O)[C@H]4O[C@@H]4O[C@@H](C)[C@H](O)[C@@H](O)[C@H]4O)cc3O2)cc1O [neohesperidin] | -2.2%
NC(=O)CC[C@H](N)C(=O)O [L-glutamine] | 0.7%
O=C1[C@H](CC[C@H](O)c2ccc(F)cc2)[C@@H](c2ccc(O)cc2)N1c1ccc(F)cc1 [ezetimibe] | 0.31%
COC(=O)Nc1nc2cc(SC(C)C)ccc2[nH]1 [methiazole] | 0.45%
Nc1nc(F)nc2c1ncn2[C@@H]1O[C@H](COP(=O)(O)O)[C@@H](O)[C@@H]1O [fludarabine-phosphate] | 1.37%
CCN1CCC[C@H]1CNC(=O)c1c(O)c(Cl)cc(Cl)c1OC [raclopride] | -5.41%
COc1ccc(C2CC(c3ccccc3)=NN2c2ccc(S(N)(=O)=O)cc2)cc1 (stereo not given) | 0.58%
Cc1ncc(CO)c(/C=N/NC(=O)c2ccncc2)c1O [pyridoxal-isonicotinoyl-hydrazone] | 3.14%
CNC[C@H](O)c1ccc(O)c(O)c1 [epinephrine] | 3.04%
Oc1ccc2ccccc2c1 [beta-naphthol] | -0.51%
O=C(O)C1=C(CSc2nnnn2CS(=O)(=O)O)CS[C@@H]2[C@H](NC(=O)[C@H](O)c3ccccc3)C(=O)N12 [Cefonicid (sodium)] | -0.91%
CC(C)NC(=N)NC(=N)Nc1ccc(Cl)cc1 [proguanil] | -0.7%
CCCCC(=O)O[C@H]1CC[C@H]2[C@@H]3CCc4cc(O)ccc4[C@H]3CC[C@]12C | -0.93%
CC(CN(C)C)C(C)(O)Cc1ccc(Cl)cc1 (stereo not given) [clobutinol] | -0.23%
Cn1cc(C(=O)OCC2CCN(CCNS(C)(=O)=O)CC2)c2ccccc21 | -2.5%
